Results as given in PubChem BioAssay AID720690 (Broad Institute, 2013).
Measured potencies and affinities stand elsewhere. Active and inactive are the calls of the source.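 Rule for the calls: active = every repeat run showing a signal drop whose fitted half-maximal concentration is at most twice the top tested concentration; inconclusive = repeat runs disagree, or flat partial drop, or poor fit; inactive = the rest.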

Assay: general mammalian cell viability loss – activator set, cherry-pick, cytotoxicity control for miR-122 modulator project, dose response (AID 720690)
Details: HEK293T viability, CellTiter-Glo luminescence, 48 h; series mostly up to 26 µM

Compound | outcome
O=C(Nc1ccc(CN2CCOCC2)cc1)c1ccc(-c2ccc(Cl)cc2Cl)o1 | inactive
CC(=O)N(C[C@H]1N[C@H](CO)[C@@H]1c1ccc(-c2ccccc2)cc1)C(C)C | inactive
C/C=C/c1ccc([C@@H]2[C@H](CO)N[C@H]2CN(CC)C(=O)CN2CCOCC2)cc1 | inactive
CNC(=O)C[C@H]1CC[C@@H]2[C@H](COc3ccc(NC(=O)Nc4ccccc4)cc3C(=O)N2C)O1 | inactive
Cc1ccc(C(=O)n2nc(-c3ccccc3)nc2NCc2ccco2)cc1 | inactive
CNc1nc(NCCOc2ccccc2)c2sccc2n1 | inactive
CNC(=O)C[C@H]1CC[C@H]2[C@H](COc3ccc(NC(=O)c4cccc(F)c4)cc3C(=O)N2C)O1 | inactive
Cc1cc(C)nc(NS(=O)(=O)c2ccc(NC(=S)NC(=O)C3CCCC3)cc2)n1 | inactive
CCCC(=O)Nc1ccc2c(c1)C(=O)N(C)[C@@H]1CC[C@H](CC(=O)Nc3cn(C)nc3C)O[C@@H]1CO2 | inactive
CCNC(=O)C[C@H]1CC[C@@H]2[C@@H](COc3ccc(NC(=O)c4cccc(C(F)(F)F)c4)cc3C(=O)N2C)O1 | inactive
COC(=O)C[C@H]1CC[C@@H]2[C@@H](COc3ccc(NC(=O)c4cnccn4)cc3C(=O)N2C)O1 | inactive
CNC(=O)C[C@H]1CC[C@@H]2[C@H](COc3ccc(NC(=O)c4cccc(OC)c4)cc3C(=O)N2C)O1 | inactive
C[C@@H]1CN([C@H](C)CO)C(=O)c2cccc(NC(=O)c3ccc(-c4nccs4)cc3)c2O[C@H]1CN(C)S(=O)(=O)c1ccc(F)cc1 | inactive
